Reference: PubChem BioAssay (EPA / NIEHS)
The source made the active and inactive calls. The calls were made as follows: active = hit-call score of the fitted dose curve at least 0.9, where 1 is the maximum; inactive = score below 0.9.

Assays:
[1] = read-out: Tissue Factor, F3 (gene 2152); assay: BSK_CASM3C_TissueFactor: BioMAP Diversity Plus: CASM3C Assay for Tissue Factor Biomarker Activity (AID 2283052); conditions: primary human coronary artery smooth muscle cells; actives raise or lower the signal;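 also: cell surface tissue factor protein level read by ELISA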
[2] = read-out: Interferon-gamma inducible Protein 10 (IP10), CXCL10 (gene 3627); assay: BSK_hDFCGF_IP10: BioMAP Diversity Plus: hDFCGF Assay for Interferon-gamma inducible Protein 10 (IP10) Biomarker Activity (AID 2283053); conditions: primary human foreskin fibroblasts; actives raise or lower the signal
In short: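 Human foreskin fibroblast primary cells (hDFCGF system) were dosed with chemical and assayed at 24 h; IP-10 measured by ELISA. Activity fitted bidirectionally relative to DMSO negative control as baseline.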

[3] = read-out: Urokinase-type plasminogen activator receptor (uPAR), PLAUR (gene 5329); assay: BSK_CASM3C_uPAR: BioMAP Diversity Plus: CASM3C Assay for Urokinase-type plasminogen activator receptor (uPAR) Biomarker Activity (AID 2283054); conditions: primary human coronary artery smooth muscle cells; actives raise or lower the signal;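 also: cell-surface uPAR protein level quantified by ELISA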
[4] = read-out: Vascular cell adhesion molecule 1 (VCAM1), VCAM1 (gene 7412); assay: BSK_CASM3C_VCAM1: BioMAP Diversity Plus: CASM3C Assay for Vascular cell adhesion molecule 1 (VCAM1) Biomarker Activity (AID 2283055); conditions: primary human coronary artery smooth muscle cells; actives raise or lower the signal;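 also: VCAM-1 protein level quantified by ELISA on the cells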
[5] = read-out: Collagen III, COL3A1 (gene 1281); assay: BSK_hDFCGF_CollagenIII: BioMAP Diversity Plus: hDFCGF Assay for Collagen III Biomarker Activity (AID 2283056); conditions: primary human foreskin fibroblasts; actives raise or lower the signal
In short: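 Human foreskin primary fibroblasts were exposed to test chemicals for 24 h, after which collagen III was quantified by ELISA. Activity was fitted bidirectionally against DMSO as negative control and baseline.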

[6] = read-out: Epidermal growth factor receptor (EGFR), EGFR (gene 1956); assay: BSK_hDFCGF_EGFR: BioMAP Diversity Plus: hDFCGF Assay for Epidermal growth factor receptor (EGFR) Biomarker Activity (AID 2283057); conditions: primary human foreskin fibroblasts; actives raise or lower the signal
In short: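 Primary human foreskin fibroblasts were exposed to compound for 24 h, after which cell-surface EGFR was quantified by ELISA. Activity was fitted bidirectionally against the DMSO negative control as baseline.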

[7] = read-out: Interleukin-8 (IL8), CXCL8 (gene 3576); assay: BSK_hDFCGF_IL8: BioMAP Diversity Plus: hDFCGF Assay for Interleukin-8 (IL8) Biomarker Activity (AID 2283058); conditions: primary human foreskin fibroblasts; actives raise or lower the signal
In short: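 hDFCGF human dermal fibroblasts; 24 h chemical exposure; IL-8 by ELISA; bidirectional curve fit vs DMSO baseline; gain or loss of signal scored.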

[8] = BSK_hDFCGF_Proliferation: Cell Proliferation Assessment in the BioMAP Diversity Plus: hDFCGF Assay (AID 2283059); conditions: primary human foreskin fibroblasts;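 also: curves fitted for both rise and fall of signal versus DMSO baseline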
In short: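 Steps: dose primary human dermal fibroblasts (foreskin); […] fix in 10% TCA; stain with 0.1% SRB; read 560 nm; fit gain or loss of signal against DMSO.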

[9] = read-out: Macrophage colony-stimulating factor (MCSF), CSF1 (gene 1435); assay: BSK_hDFCGF_MCSF: BioMAP Diversity Plus: hDFCGF Assay for Macrophage colony-stimulating factor (MCSF) Biomarker Activity (AID 2283060); conditions: primary human foreskin fibroblasts; actives raise or lower the signal
In short: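 Human foreskin primary fibroblasts were treated with test chemical for 24 h, and M-CSF was then measured by ELISA. Data were fitted bidirectionally against DMSO as the negative control and activity baseline.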

[10] = BSK_hDFCGF_SRB: Viability Assessment in the BioMAP Diversity Plus: hDFCGF Assay (AID 2283061); conditions: primary human foreskin fibroblasts;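 also: cells exposed to compound for 24 h before the read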
In short: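 Human foreskin primary fibroblasts were treated with compound and assessed 24 h after dosing. Total protein was measured by sulforhodamine B staining (0.1% SRB after 10% TCA fixation, 560 nm read) as a cytotoxicity marker, with bidirectional fitting against DMSO baseline.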

SMILES	outcome [1]	AC50 [2]	outcome [3]	AC50 [4]	AC50 [5]	outcome [6]	outcome [7]	AC50 [8]	AC50 [9]	AC50 [10]	outcome [2]	outcome [4]	outcome [5]	outcome [8]	outcome [9]	outcome [10]	AC50 [1]	AC50 [3]	AC50 [6]	AC50 [7]
C1CCC(SSC2CCCCC2)CC1	inactive	30.4 µM (active)	inactive	28.8 µM (active)	11.7 µM (active)	inactive	inactive	15.9 µM (active)	20 µM (active)	32.2 µM (active)	–	–	–	–	–	–	–	–	–	–
NCCO	inactive	–	inactive	–	–	inactive	inactive	–	–	–	inactive	inactive	inactive	inactive	inactive	inactive	–	–	–	–
CC1(C)CC(N=C=O)CC(C)(CN=C=O)C1 (stereo not given)	inactive	–	inactive	–	–	inactive	inactive	–	–	–	inactive	inactive	inactive	inactive	inactive	inactive	–	–	–	–
Nc1ccc(S(=O)(=O)c2ccc(N)cc2)cc1	inactive	–	inactive	–	–	inactive	inactive	–	–	–	inactive	inactive	inactive	inactive	inactive	inactive	–	–	–	–
CC(CO)OC(C)CO (stereo not given) (tested in a mixture with another compound)	inactive	–	inactive	–	–	inactive	inactive	–	–	–	inactive	inactive	inactive	inactive	inactive	inactive	–	–	–	–
OC[C@@H](O)[C@@H](O)[C@H](O)[C@H](O)CO	inactive	–	inactive	–	–	inactive	inactive	–	–	–	inactive	inactive	inactive	inactive	inactive	inactive	–	–	–	–
CC(C)c1ccc(C(=O)N=C(N)N)cc1S(C)(=O)=O	inactive	–	inactive	–	–	inactive	inactive	–	–	–	inactive	inactive	inactive	inactive	inactive	inactive	–	–	–	–
CN[C@H]1CC[C@@H](c2ccc(Cl)c(Cl)c2)c2ccc(S(N)(=O)=O)cc21	–	26 µM (active)	–	31.4 µM (active)	20 µM (active)	–	–	10.3 µM (active)	20 µM (active)	28.1 µM (active)	–	–	–	–	–	–	9.57 µM (active)	27.3 µM (active)	32.7 µM (active)	34.1 µM (active)
CCCCCCC(=O)OCC	inactive	–	inactive	–	–	inactive	inactive	–	–	–	inactive	inactive	inactive	inactive	inactive	inactive	–	–	–	–
CCCc1cc(=O)[nH]c(=S)[nH]1	inactive	–	inactive	–	–	inactive	inactive	–	–	–	inactive	inactive	inactive	inactive	inactive	inactive	–	–	–	–
O=C(OCCCCCOC(=O)c1ccccc1)c1ccccc1	inactive	–	inactive	–	–	inactive	inactive	–	–	–	inactive	inactive	inactive	inactive	inactive	inactive	–	–	–	–
COc1ccc(C)cc1N	inactive	–	inactive	–	–	inactive	inactive	–	–	–	inactive	inactive	inactive	inactive	inactive	inactive	–	–	–	–
COCCOC[C@H](CC1(C(=O)NC2CCC(C(=O)O)CC2)CCCC1)C(=O)Oc1ccc2c(c1)CCC2 (stereo not given in full)	inactive	–	inactive	–	–	inactive	inactive	–	–	–	inactive	inactive	inactive	inactive	inactive	inactive	–	–	–	–
Cc1ccc(Cl)cc1	inactive	–	inactive	–	–	inactive	inactive	0.148 µM (active)	–	–	inactive	inactive	inactive	–	inactive	inactive	–	–	–	–
CCNc1cccc(C)c1	inactive	–	inactive	–	–	inactive	inactive	–	–	–	inactive	inactive	inactive	inactive	inactive	inactive	–	–	–	–
Cc1ccccc1Cl	inactive	–	inactive	–	–	inactive	inactive	–	–	–	inactive	inactive	inactive	inactive	inactive	inactive	–	–	–	–
C=CCOC(=O)c1ccccc1C(=O)OCC=C	inactive	–	inactive	–	–	inactive	inactive	–	–	–	inactive	inactive	inactive	inactive	inactive	inactive	–	–	–	–
O=C(O)CCCCC(=O)O	inactive	–	inactive	–	–	inactive	inactive	–	–	–	inactive	inactive	inactive	inactive	inactive	inactive	–	–	–	–
Cc1oc(-c2ccccc2)nc1CCOc1cccc2c1ccn2CCC(=O)O	inactive	–	inactive	–	–	inactive	inactive	–	–	–	inactive	inactive	inactive	inactive	inactive	inactive	–	–	–	–
CCCCCCOCCO	inactive	–	inactive	–	–	inactive	inactive	–	–	–	inactive	inactive	inactive	inactive	inactive	inactive	–	–	–	–
NCC1(Cc2noc(=O)[nH]2)CCCCC1	inactive	–	inactive	–	–	inactive	inactive	–	–	–	inactive	inactive	inactive	inactive	inactive	inactive	–	–	–	–
CCOC(=O)C(C)(C)Oc1ccc(Cl)cc1	inactive	–	inactive	–	–	inactive	inactive	–	–	–	inactive	inactive	inactive	inactive	inactive	inactive	–	–	–	–
CCCCCC(=O)O	inactive	–	inactive	–	–	inactive	inactive	–	–	–	inactive	inactive	inactive	inactive	inactive	inactive	–	–	–	–
CC1(C)NC(=O)NC1=O	inactive	–	inactive	–	–	inactive	inactive	–	–	–	inactive	inactive	inactive	inactive	inactive	inactive	–	–	–	–
Cc1cccc([N+](=O)[O-])c1C	inactive	–	inactive	–	–	inactive	inactive	–	–	–	inactive	inactive	inactive	inactive	inactive	inactive	–	–	–	–
Cc1cc(=O)[nH]c(=S)[nH]1	inactive	–	inactive	–	–	inactive	inactive	–	–	–	inactive	inactive	inactive	inactive	inactive	inactive	–	–	–	–
Cc1ccc(C)c(C)c1	inactive	–	inactive	–	–	inactive	inactive	–	–	–	inactive	inactive	inactive	inactive	inactive	inactive	–	–	–	–
C=CCc1ccc(O)c(OC)c1	inactive	–	inactive	–	–	inactive	inactive	–	–	–	inactive	inactive	inactive	inactive	inactive	inactive	–	–	–	–
